Experimental data published in PubChem BioAssay (Tox21).
Records with an inconclusive call do not appear. Where a call stands in place of a potency, no number is given. Values without a mark were called inactive. The source made the active and inactive calls. Unless noted, calls come from the whole dose curve; as a rule, active = well fitted curve in the direction sought with a large enough effect in the repeat runs; inconclusive = weak or mixed curves; inactive = no such curve, though single readings can be large; an effect the other way counts as inactive or inconclusive.

Tests used:
[1] = biological target: Aryl hydrocarbon receptor (Homo sapiens) (UniProt P35869); assay: qHTS assay to identify small molecule that activate the aryl hydrocarbon receptor (AhR) signaling pathway (AID 743085); note: nearly all actives have a fitted effect of over 15% in size; note: potency is the fitted concentration of half-maximal effect;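 for activation: HG2L7.5c1 human HepG2 liver cells with stably integrated DRE-driven firefly reporter; series mostly up to about 70 µM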
Aryl hydrocarbon receptor (Homo sapiens), sequence (P35869 whole entry, looked up): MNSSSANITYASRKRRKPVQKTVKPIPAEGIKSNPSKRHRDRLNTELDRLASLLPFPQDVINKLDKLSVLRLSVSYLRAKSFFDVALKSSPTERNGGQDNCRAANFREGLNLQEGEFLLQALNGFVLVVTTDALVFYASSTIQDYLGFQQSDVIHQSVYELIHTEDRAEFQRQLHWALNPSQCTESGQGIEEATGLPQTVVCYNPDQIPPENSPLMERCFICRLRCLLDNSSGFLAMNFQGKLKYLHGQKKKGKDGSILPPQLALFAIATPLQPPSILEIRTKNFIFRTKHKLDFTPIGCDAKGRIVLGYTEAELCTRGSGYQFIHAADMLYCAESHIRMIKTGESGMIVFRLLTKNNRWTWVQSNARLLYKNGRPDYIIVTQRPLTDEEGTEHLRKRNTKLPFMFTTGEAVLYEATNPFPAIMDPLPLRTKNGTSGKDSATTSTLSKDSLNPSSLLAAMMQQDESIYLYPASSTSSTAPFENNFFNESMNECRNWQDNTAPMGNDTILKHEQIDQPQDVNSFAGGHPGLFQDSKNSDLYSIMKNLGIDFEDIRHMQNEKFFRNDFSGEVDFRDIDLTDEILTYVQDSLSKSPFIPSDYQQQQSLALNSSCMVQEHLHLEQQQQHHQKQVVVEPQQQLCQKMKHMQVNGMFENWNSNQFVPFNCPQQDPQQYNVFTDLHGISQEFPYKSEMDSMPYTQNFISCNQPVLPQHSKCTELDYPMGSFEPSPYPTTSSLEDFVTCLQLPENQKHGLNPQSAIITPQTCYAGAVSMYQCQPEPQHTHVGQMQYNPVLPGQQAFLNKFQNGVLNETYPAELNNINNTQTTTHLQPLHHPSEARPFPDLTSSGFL
In short: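 Compounds were tested in HepG2 hepatocellular carcinoma cells harbouring a stably integrated luciferase gene under control of 20 DREs. Increased reporter signal after 24 h treatment at 37C was taken as AhR activation.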

[2] = qHTS assay to identify small molecule that activate the aryl hydrocarbon receptor (AhR) signaling pathway - cell viability counter screen (AID 743086);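 note: HepG2 liver cells carrying the AhR DRE luciferase reporter; series mostly up to about 70 µM; nearly all actives have a fitted effect of over 45% in size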
In short: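 HepG2-AhR-luc (HG2L7.5c1) cells, 4000/well, were preincubated 5 h at 37C, exposed to compound in qHTS format for 24 hr at 37C, then given CellTiter-Fluor for 30 min; viability was read as fluorescence in the reporter wells.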

[3] = biological target: Peroxisome proliferator-activated receptor gamma (Homo sapiens) (UniProt P37231); assay: qHTS assay to identify small molecule agonists of the peroxisome proliferator-activated receptor gamma (PPARg) signaling pathway (AID 743094; active = well fitted activation curve with a large enough effect in the signal ratio in the repeat runs, not every such curve was filed as active; the % refers to the signal ratio)
Peroxisome proliferator-activated receptor gamma (Homo sapiens), sequence (P37231 whole entry, looked up): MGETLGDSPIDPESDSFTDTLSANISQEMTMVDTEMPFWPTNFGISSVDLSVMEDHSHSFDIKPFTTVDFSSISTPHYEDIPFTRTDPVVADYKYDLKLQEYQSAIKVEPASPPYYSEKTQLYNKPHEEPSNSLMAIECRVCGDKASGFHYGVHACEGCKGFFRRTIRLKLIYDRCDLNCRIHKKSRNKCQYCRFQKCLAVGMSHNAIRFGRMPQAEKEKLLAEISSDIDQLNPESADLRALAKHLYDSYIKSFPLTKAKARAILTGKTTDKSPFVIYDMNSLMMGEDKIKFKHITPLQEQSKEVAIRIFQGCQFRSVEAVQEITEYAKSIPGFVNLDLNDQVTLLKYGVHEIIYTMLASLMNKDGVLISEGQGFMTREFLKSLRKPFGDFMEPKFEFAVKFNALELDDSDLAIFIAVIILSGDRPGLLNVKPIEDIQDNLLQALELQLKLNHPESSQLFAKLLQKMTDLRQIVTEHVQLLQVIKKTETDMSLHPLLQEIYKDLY
In short: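 Cells from the PPARg UAS-bla HEK293H line are plated and incubated 5 h at 37C. Compounds in DMSO are pinned in and left 17 h at 37C. LiveBLAzer B/G substrate is then added for 1 h at room temperature before fluorescence is measured.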

[4] = biological target: Peroxisome proliferator-activated receptor gamma (Homo sapiens) (UniProt P37231); assay: qHTS assay to identify small molecule antagonists of the peroxisome proliferator-activated receptor gamma (PPARg) signaling pathway (AID 743191; calls by dose curve; note: series mostly up to about 63 µM; nearly all actives have a fitted effect of over 30% in size)
In short: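 GeneBLAzer PPARg UAS-bla HEK293H cells carrying a UAS-driven beta-lactamase reporter were plated at 3000 cells/well, preincubated 5 h at 37C, then given compound for 17 h at 37C; LiveBLAzer B/G FRET substrate was read after 1 h at room temperature.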

[5] = qHTS assay to identify small molecule antagonists of the peroxisome proliferator-activated receptor gamma (PPARg) signaling pathway - cell viability counter screen (AID 743194); note: nearly all actives have a fitted effect of over 55% in size
In short: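 PPARg-UAS-bla HEK293H cells were plated, rested 5 h at 37 C, then treated with compounds plus rosiglitazone (50 nM final) for 17 h at 37 C; viability was then read by CellTiter-Glo luminescence after 30 min at room temperature.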

[6] = qHTS assay for small molecule agonists of the antioxidant response element (ARE) signaling pathway (AID 743202; active = well fitted activation curve with a large enough effect in the signal ratio in the repeat runs, not every such curve was filed as active; the % refers to the signal ratio)
In short: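 Steps: seed ARE-bla HepG2 cells (2,000/well); incubate 5 h at 37 C; add compounds by pin tool; incubate 16 h at 37 C; add FRET substrate; read fluorescence after 2 h at RT.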

[7] = qHTS assay for small molecule agonists of the antioxidant response element (ARE) signaling pathway - cell viability counter screen (AID 743203; calls by dose curve; note: nearly all actives have a fitted effect of over 55% in size)
In short: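 Cytotoxicity was tested in parallel with the ARE reporter screen. ARE-bla HepG2 cells were exposed to compounds for 16 hrs, and viability was taken from CellTiter-Glo luminescence.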

[8] = qHTS assay for small molecule activators of the heat shock response signaling pathway - cell viability counter screen (AID 743209); note: nearly all actives have a fitted effect of over 50% in size
In short: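 Cytotoxicity counter screen run in parallel with the HSE beta-lactamase reporter, using the same wells. HeLa HSE-bla cells received compound for 5 h at 37 C; ATP-based CellTiter-Glo luminescence was measured after 30 min at room temperature.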

[9] = qHTS assay for small molecule activators of the heat shock response signaling pathway (AID 743210; active = well fitted activation curve with a large enough effect in the signal ratio in the repeat runs, with a control signal flat, not every such curve was filed as active; the % refers to the signal ratio;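 note: HeLa cells with beta-lactamase reporter driven by heat shock elements; series mostly up to about 63 µM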)
In short: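 Activation of heat shock element-controlled beta-lactamase expression is measured in HeLa cells by LiveBLAzer FRET fluorescence, with compound exposure lasting 5 h at 37 C and substrate loading 2.5 h at room temperature.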

[10] = qHTS assay to identify small molecule agonists of the peroxisome proliferator-activated receptor delta (PPARd) signaling pathway - cell viability counter screen (AID 743211); note: nearly all actives have a fitted effect of over 55% in size
In short: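 Counter screen for cytotoxicity run in parallel with the PPARd reporter screen. Beta-lactamase reporter HEK293H cells exposed to compounds 17 h; ATP-based CellTiter-Glo luminescence quantified viability.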

Row | Structure (SMILES) | Potency [1] | Potency [2] | outcome [3] | Potency [4] | outcome [5] | Potency [6] | outcome [7] | outcome [8] | outcome [9] | outcome [10] | ratio activity, negative = inhibition [4] | activity change, negative = cytotoxicity [5] | activation [6] | viability change, negative = cytotoxic [7] | activity change, negative = cytotoxicity [8] | activation [9] | activity change, negative = cytotoxicity [10]
1 | CC(=O)OC(C(=O)c1ccccc1)c1ccccc1 (stereo unspecified) | inactive | inactive | inactive | inactive | inactive | inactive | inactive | inactive | inactive | inactive | – | – | – | – | – | – | –
2 | CC(=O)Nc1ccc(C)cc1 | inactive | inactive | inactive | inactive | inactive | inactive | inactive | inactive | inactive | inactive | – | – | – | – | – | – | –
3 | OC[C@@H](O)[C@H](O)[C@@H](O)[C@@H](O)CO | inactive | inactive | inactive | inactive | inactive | inactive | inactive | inactive | inactive | inactive | – | – | – | – | – | – | –
4 | CCCCOC(=O)C(=O)OCCCC | inactive | inactive | inactive | inactive | inactive | inactive | inactive | inactive | inactive | inactive | – | – | – | – | – | – | –
5 | O=C1c2ccccc2-c2ccccc21 | inactive | inactive | inactive | inactive | inactive | inactive | inactive | inactive | inactive | inactive | – | – | – | – | – | – | –
6 | CCOc1ccc(NC(=O)OC(C)C)cc1OCC | inactive | inactive | inactive | inactive | inactive | inactive | inactive | inactive | inactive | inactive | – | – | – | – | – | – | –
7 | Cc1ccccc1C(=O)N1CC/C(=N\OS(=O)(=O)O)c2ccc(Cl)cc21 | inactive | inactive | inactive | inactive | inactive | inactive | inactive | inactive | – | inactive | – | – | – | – | – | – | –
8 | O=c1[nH]c(=O)c2[nH]c(=O)[nH]c2[nH]1 | inactive | inactive | inactive | – | – | – | – | – | – | – | -6.65% [at 13.2 µM] | -35.1% [at 13.2 µM] | 2.83% [at 8.36 µM] | 8.26% [at 8.36 µM] | -0.886% [at 13.2 µM] | -0.669% [at 13.2 µM] | 7.12% [at 13.2 µM]
9 | OC(CCN1CCCCC1)(c1ccccc1)c1ccccc1 | 21.1 µM (active) | inactive | inactive | inactive | inactive | inactive | inactive | inactive | – | inactive | – | – | – | – | – | – | –
10 | CCCCCCCCCCCCC1CO1 (stereo unspecified) | inactive | inactive | inactive | inactive | inactive | inactive | inactive | inactive | inactive | inactive | – | – | – | – | – | – | –
11 | Nc1ccnc(=O)[nH]1 | inactive | inactive | inactive | inactive | inactive | inactive | inactive | inactive | inactive | inactive | – | – | – | – | – | – | –
12 | CC(C)SCc1ccco1 | inactive | inactive | inactive | inactive | inactive | inactive | inactive | inactive | inactive | inactive | – | – | – | – | – | – | –
13 | CCCCCCCCC(=O)OCC | inactive | inactive | inactive | inactive | inactive | inactive | inactive | inactive | inactive | inactive | – | – | – | – | – | – | –
14 | NC(=O)NC(=O)Cc1ccccc1 | inactive | inactive | inactive | inactive | inactive | inactive | inactive | inactive | inactive | inactive | – | – | – | – | – | – | –
15 | CCOC(=O)OCC/C(SC(=O)OCC)=C(\C)N(C=O)Cc1cnc(C)nc1N | inactive | inactive | inactive | inactive | inactive | inactive | inactive | inactive | inactive | inactive | – | – | – | – | – | – | –
16 | O=C(O)c1ccccc1C(=O)OCc1ccccc1 | inactive | inactive | inactive | inactive | inactive | inactive | inactive | inactive | inactive | inactive | – | – | – | – | – | – | –
17 | CCN(CCO)c1cccc(C)c1 | inactive | inactive | inactive | inactive | inactive | inactive | inactive | inactive | inactive | inactive | – | – | – | – | – | – | –
18 | CCCO | inactive | inactive | inactive | inactive | inactive | inactive | inactive | inactive | inactive | inactive | – | – | – | – | – | – | –
19 | CNC(=O)NC | inactive | inactive | inactive | inactive | inactive | inactive | inactive | inactive | inactive | inactive | – | – | – | – | – | – | –
20 | Cc1nc2ccccc2c(=O)o1 | inactive | inactive | inactive | inactive | inactive | inactive | inactive | inactive | – | inactive | – | – | – | – | – | – | –
21 | C1=C\CC/C=C\CC/1 | inactive | inactive | inactive | inactive | inactive | inactive | inactive | inactive | inactive | inactive | – | – | – | – | – | – | –
22 | C[C@H](CCC(=O)O)[C@H]1CC[C@H]2[C@@H]3[C@H](O)C[C@@H]4C[C@H](O)CC[C@]4(C)[C@H]3C[C@H](O)[C@]12C | inactive | inactive | inactive | inactive | inactive | inactive | inactive | inactive | – | inactive | – | – | – | – | – | – | –
23 | C[CH2][Ge]([Cl])([CH2]C)[CH2]C | inactive | inactive | inactive | inactive | inactive | inactive | inactive | inactive | inactive | inactive | – | – | – | – | – | – | –
24 | CN(C)CCCNCCC#N | inactive | inactive | inactive | inactive | inactive | inactive | inactive | inactive | inactive | inactive | – | – | – | – | – | – | –
25 | CCCCCCCCCCCCOC(C)=O | inactive | inactive | inactive | inactive | inactive | inactive | inactive | inactive | inactive | inactive | – | – | – | – | – | – | –
